Drawing on PubChem BioAssay (EPA / NIEHS), this text covers outcome and AC50 for three molecules.

Molecules are shown by their SMILES. Active and inactive are the calls of the source. How the source made its calls: active means hit-call score of the fitted dose curve at least 0.9, where 1 is the maximum; inactive means score below 0.9.

The AC50 is the concentration giving half of the maximal activity seen.

Experiment [1] is described as follows: BSK_hDFCGF_SRB: Viability Assessment in the BioMAP Diversity Plus: hDFCGF Assay (AID 2283061).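 Further: cells exposed to compound for 24 h before the read.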 To be noted: primary human foreskin fibroblasts. An outline of the steps:
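Human foreskin fibroblasts in 96-well plates were treated 24 h. Total protein was measured by 0.1% SRB staining after 10% TCA fixation, read at 560 nm. Data were fitted bidirectionally against DMSO.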

Read-out in experiment [2]: TIMP metallopeptidase inhibitor 1 (TIMP1), TIMP1 (gene 7076)
The experiment is described as follows: BSK_hDFCGF_TIMP1: BioMAP Diversity Plus: hDFCGF Assay for TIMP metallopeptidase inhibitor 1 (TIMP1) Biomarker Activity (AID 2283062). The settings on record: primary human foreskin fibroblasts; actives raise or lower the signal. The essentials: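 Human foreskin fibroblast primary cultures dosed for 24 h; secreted/surface TIMP-1 quantified by ELISA. Bidirectional curve fitting against DMSO baseline; cytotoxicity tracked in parallel cultures by SRB total-protein staining.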

Read-out in experiment [3]: Monokine induced gamma interferon (MIG), CXCL9 (gene 4283)
The experiment is described as follows: BSK_hDFCGF_MIG: BioMAP Diversity Plus: hDFCGF Assay for Monokine induced gamma interferon (MIG) Biomarker Activity (AID 2283063). To be noted: primary human foreskin fibroblasts; actives raise or lower the signal. The essentials:
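MIG/CXCL9 measured by ELISA 24 h after dosing primary human skin fibroblasts. Activity fitted in both directions against DMSO controls. Cytotoxicity was checked in parallel cultures by SRB staining read at 560 nm.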

Read-out in experiment [4]: Matrix Metallopeptidase 1 (MMP1), MMP1 (gene 4312)
In words: BSK_hDFCGF_MMP1: BioMAP Diversity Plus: hDFCGF Assay for Matrix Metallopeptidase 1 (MMP1) Biomarker Activity (AID 2283064). The settings on record: primary human foreskin fibroblasts; actives raise or lower the signal. The essentials: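 ELISA read-out of MMP1 from human foreskin fibroblasts (primary skin cells), 24 h post-dose. Gain or loss of signal was fitted bidirectionally versus DMSO negative control; cytotoxicity was checked by SRB in parallel cultures.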

Read-out in experiment [5]: Vascular cell adhesion molecule 1 (VCAM1), VCAM1 (gene 7412)
In words: BSK_hDFCGF_VCAM1: BioMAP Diversity Plus: hDFCGF Assay for Vascular cell adhesion molecule 1 (VCAM1) Biomarker Activity (AID 2283065).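 On AC50: VCAM-1 protein level quantified by ELISA after 24 h chemical exposure.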 To be noted: primary human foreskin fibroblasts; actives raise or lower the signal. An outline of the steps:
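Human foreskin fibroblast primary cells dosed with chemical, VCAM-1 measured by ELISA at 24 h. Bidirectional curve fitting relative to DMSO as negative control/baseline.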

Read-out in experiment [6]: Intercellular Adhesion Molecule 1 (ICAM1), ICAM1 (gene 3383)
In words: BSK_KF3CT_ICAM1: BioMAP Diversity Plus: KF3CT Assay for Intercellular Adhesion Molecule 1 (ICAM1) Biomarker Activity (AID 2283067). To be noted: primary human keratinocytes with fibroblasts; actives raise or lower the signal. The essentials:
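Human keratinocyte–foreskin fibroblast co-culture was treated for 24 h. Cell-surface ICAM-1 was quantified by ELISA, fitted bidirectionally relative to DMSO. Cytotoxicity was checked in parallel cultures by SRB total-protein staining.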

Read-out in experiment [7]: Interferon-gamma inducible Protein 10 (IP10), CXCL10 (gene 3627)
In words: BSK_KF3CT_IP10: BioMAP Diversity Plus: KF3CT Assay for Interferon-gamma inducible Protein 10 (IP10) Biomarker Activity (AID 2283068). The settings on record: primary human keratinocytes with fibroblasts; actives raise or lower the signal. An outline of the steps:
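KF3CT co-culture (keratinocytes + foreskin fibroblasts), 24 h compound, IP-10 by ELISA; bidirectional fit vs DMSO baseline.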

Experiment [8] is described as follows: BSK_KF3CT_SRB: Viability Assessment in the BioMAP Diversity Plus: KF3CT Assay (AID 2283069).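 Further: read 24 h after compound addition.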 The settings on record: primary human keratinocytes with fibroblasts. The essentials:
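SRB read-out at 560 nm (0.1% stain, TCA-fixed cells) gauges overt cytotoxicity in a human skin keratinocyte–fibroblast co-culture 24 h post-dosing. Signal change was fitted bidirectionally relative to DMSO control.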

Read-out in experiment [9]: Interleukin-1 alpha (IL1a), IL1A (gene 3552)
The experiment is described as follows: BSK_KF3CT_IL1a: BioMAP Diversity Plus: KF3CT Assay for Interleukin-1 alpha (IL1a) Biomarker Activity (AID 2283070). To be noted: primary human keratinocytes with fibroblasts; actives raise or lower the signal. The essentials:
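Primary skin co-culture (keratinocytes, foreskin fibroblasts), 24 h exposure; ELISA for IL-1a; bidirectional curve fit vs DMSO.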

Read-out in experiment [10]: C-C motif chemokine 2 (Homo sapiens) (UniProt P13500)
The experiment is described as follows: BSK_KF3CT_MCP1: BioMAP Diversity Plus: KF3CT Assay for Monocyte Chemoattractant Protein 1 (MCP1/CCL2) Biomarker Activity (AID 2283073). The settings on record: primary human keratinocytes with fibroblasts; actives raise or lower the signal. An outline of the steps: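 Human keratinocyte–foreskin fibroblast co-culture; MCP-1 measured by ELISA 24 h after dosing. Bidirectional fit vs DMSO; cytotoxicity tracked by SRB total protein in parallel cultures.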

Read-out in experiment [11]: Matrix Metallopeptidase 9 (MMP9), MMP9 (gene 4318)
The experiment is described as follows: BSK_KF3CT_MMP9: BioMAP Diversity Plus: KF3CT Assay for Matrix Metallopeptidase 9 (MMP9) Biomarker Activity (AID 2283074).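 On AC50: MMP9 protein level quantified by ELISA in the co-culture.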 To be noted: primary human keratinocytes with fibroblasts; actives raise or lower the signal. The essentials: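 ELISA read-out of MMP-9 at 24 h post-dosing in a co-culture of human skin keratinocytes and foreskin fibroblasts. Gain or loss of signal was fitted in both directions against DMSO.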

Read-out in experiment [12]: urokinase plasminogen activator (uPA), PLAU (gene 5328)
The experiment is described as follows: BSK_KF3CT_uPA: BioMAP Diversity Plus: KF3CT Assay for urokinase plasminogen activator (uPA) Biomarker Activity (AID 2283075). To be noted: primary human keratinocytes with fibroblasts; actives raise or lower the signal. The essentials: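 Skin co-culture (keratinocytes + foreskin fibroblasts), human primary; 24 h post-dose; uPA by ELISA; gain/loss fit vs DMSO baseline.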

Read-out in experiment [13]: E-selectin (Homo sapiens) (UniProt P16581)
In words: BSK_LPS_Eselectin: BioMAP Diversity Plus: LPS Assay for Eselectin Biomarker Activity (AID 2283077). To be noted: primary human HUVEC with PBMC; actives raise or lower the signal. An outline of the steps: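 Human umbilical vein endothelial cells co-cultured with PBMC under LPS stimulation; cell-surface E-selectin measured by ELISA 24 h after dosing. Change in either direction versus DMSO, with SRB total-protein staining in parallel cultures for cytotoxicity.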

Read-out in experiment [14]: Interleukin-8 (IL8), CXCL8 (gene 3576)
The experiment is described as follows: BSK_LPS_IL8: BioMAP Diversity Plus: LPS Assay for Interleukin-8 (IL8) Biomarker Activity (AID 2283078). The settings on record: primary human HUVEC with PBMC; actives raise or lower the signal. The essentials:
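Human umbilical vein endothelial cells co-cultured with PBMC, LPS-stimulated, exposed to compound for 24 h. IL-8 quantified by ELISA; fitted in both directions against DMSO, with SRB total-protein staining of parallel cultures for cytotoxicity.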

Experiment [15] is described as follows: BSK_LPS_SRB: Viability Assessment in the BioMAP Diversity Plus: LPS Assay (AID 2283079).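 Further: total protein by sulforhodamine B absorbance as a cytotoxicity measure; measured one day after compound addition.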 To be noted: primary human HUVEC with PBMC. An outline of the steps: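 Co-culture of human umbilical vein endothelial cells and PBMC, read 24 h after dosing. Total protein by 0.1% SRB staining after 10% TCA fixation, absorbance at 560 nm; bidirectional fit against DMSO.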

Read-out in experiment [16]: Interleukin-1 alpha (IL1a), IL1A (gene 3552)
The experiment is described as follows: BSK_LPS_IL1a: BioMAP Diversity Plus: LPS Assay for Interleukin-1 alpha (IL1a) Biomarker Activity (AID 2283080). The settings on record: primary human HUVEC with PBMC; actives raise or lower the signal. An outline of the steps: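 Human umbilical vein endothelial cells co-cultured with PBMC and stimulated with LPS; IL-1a measured by ELISA 24 h after dosing. Bidirectional fitting against DMSO; cytotoxicity checked by SRB staining in parallel cultures.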

Read-out in experiment [17]: Plasminogen activator inhibitor-1 (PAI1), SERPINE1 (gene 5054)
In words: BSK_hDFCGF_PAI1: BioMAP Diversity Plus: hDFCGF Assay for Plasminogen activator inhibitor-1 (PAI1) Biomarker Activity (AID 2283066). The settings on record: primary human foreskin fibroblasts; actives raise or lower the signal. An outline of the steps: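 PAI-1 levels in human dermal foreskin fibroblasts were quantified by ELISA 24 h after dosing, with gain or loss analysed against DMSO. Overt cytotoxicity was checked by sulforhodamine B total-protein staining in parallel cultures.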

Read-out in experiment [18]: Transforming growth factor beta 1 (TGFb1), TGFB1 (gene 7040)
In words: BSK_KF3CT_TGFb1: BioMAP Diversity Plus: KF3CT Assay for Transforming growth factor beta 1 (TGFb1) Biomarker Activity (AID 2283072). To be noted: primary human keratinocytes with fibroblasts; actives raise or lower the signal. An outline of the steps:
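ELISA quantifies TGF-b1 at 24 h post-dose in a primary human skin co-culture of keratinocytes and fibroblasts, with gain or loss judged against DMSO. Parallel SRB total-protein staining flags overt cytotoxicity.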

Read-out in the next experiment: CD40, CD40 (gene 958)
In words: BSK_LPS_CD40: BioMAP Diversity Plus: LPS Assay for CD40 Biomarker Activity (AID 2283076). The settings on record: primary human HUVEC with PBMC; actives raise or lower the signal. An outline of the steps: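 HUVEC plus PBMC co-culture stimulated with LPS; CD40 quantified by ELISA 24 h after compound dosing. Fitting was bidirectional relative to DMSO. SRB staining of parallel cultures flagged overt cytotoxicity.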

Sequence of E-selectin (Homo sapiens) (P16581 whole entry, looked up): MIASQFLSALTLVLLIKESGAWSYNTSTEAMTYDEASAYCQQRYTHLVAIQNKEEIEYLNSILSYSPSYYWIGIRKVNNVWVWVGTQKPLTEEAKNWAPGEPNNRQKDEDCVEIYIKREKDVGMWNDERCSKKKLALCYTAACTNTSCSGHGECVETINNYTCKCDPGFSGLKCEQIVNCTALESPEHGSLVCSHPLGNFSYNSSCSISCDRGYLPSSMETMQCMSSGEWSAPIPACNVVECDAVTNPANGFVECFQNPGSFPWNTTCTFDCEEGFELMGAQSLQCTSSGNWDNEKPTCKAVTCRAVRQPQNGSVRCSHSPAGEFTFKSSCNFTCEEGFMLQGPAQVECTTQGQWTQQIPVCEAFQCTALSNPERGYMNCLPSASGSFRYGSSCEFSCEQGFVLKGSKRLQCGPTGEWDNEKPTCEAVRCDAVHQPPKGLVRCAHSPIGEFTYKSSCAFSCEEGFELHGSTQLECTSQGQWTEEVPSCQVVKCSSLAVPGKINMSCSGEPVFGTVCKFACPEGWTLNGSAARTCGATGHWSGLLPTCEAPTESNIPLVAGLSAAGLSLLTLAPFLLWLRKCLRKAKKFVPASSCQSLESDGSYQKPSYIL

For the molecule `Cc1ccc(N(C)C)cc1`, the outcome in experiment [1], in experiment [2], in [3], in experiment [4], in [5] and in experiment [6] was inactive. In addition, the result in [7], in experiment [8], in [9], in [10], in [11] and in experiment [12] was inactive. The result in experiment [13], in [14], in experiment [15] and in experiment [16] was inactive.
Regarding `CCCCCCCCCCO`, the result in experiment [1], in [2], in experiment [3], in experiment [4], in [17] and in experiment [6] was inactive. Moreover, the result in experiment [7], in experiment [8], in experiment [9], in experiment [18], in experiment [10] and in experiment [11] was inactive. In addition, the outcome in experiment [12] was “inactive”; with CD40, CD40 (gene 958) it was “inactive”; in experiment [13] it was “inactive”; in experiment [14], “inactive”; in [15], “inactive”; in experiment [16] it was “inactive”.
As for `CCCCC(CC)COC(=O)CC(C(=O)OCC(CC)CCCC)S(=O)(=O)O` (configuration not stated), the AC50 was 24.4 µM (active) in experiment [1]; 20 µM (active) in experiment [2]; 11.8 µM (active) in [3]; 25.7 µM (active) in experiment [4]; 6.62 µM (active) in [5]; 11.8 µM (active) in [6]. Moreover, the AC50 in [7] is 6.69 µM (active); in experiment [8], 8.47 µM (active); in experiment [9], 8.83 µM (active); in experiment [18] it was 2.66 µM (active); in experiment [10], 3.25 µM (active); in experiment [11], 4.84 µM (active). The AC50 is 12 µM (active) in experiment [12]; 32.3 µM (active) with CD40, CD40 (gene 958); 38 µM (active) in [13]; 31.6 µM (active) in experiment [14]; 30.7 µM (active) in experiment [15]; 32.3 µM (active) in experiment [16].
